Screens: PubChem, several laboratories
Most compounds without a hit are left out; they make up all but 7.6% or so of the library.
Cav3 T inh – blocks human Cav3.2 T-type calcium channel; O95180; Cav3.2-expressing cells, Fluo-4 calcium fluorescence FDSS; hits give low values; B-score at 10 µM; hit rate 4% among 100,000; AID 449739;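 active = single-dose well whose peak fluorescence ratio is a statistical outlier from its plate by either plate-standardised score or position-corrected B-score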
M1 antagonist – antagonists of rat M1 muscarinic receptor; CHO-M1 cells, Fluo-4 calcium, ACh EC80 antagonist mode; hits give low values; hit rate 3.4% among 64,000; B-score at 10 µM; AID 628;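 active = calcium fluorescence response, raw or row-and-column corrected B-score, differing from the plate sample mean either way at a set confidence level, mostly lower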
Target sequence (P08482 whole entry, looked up): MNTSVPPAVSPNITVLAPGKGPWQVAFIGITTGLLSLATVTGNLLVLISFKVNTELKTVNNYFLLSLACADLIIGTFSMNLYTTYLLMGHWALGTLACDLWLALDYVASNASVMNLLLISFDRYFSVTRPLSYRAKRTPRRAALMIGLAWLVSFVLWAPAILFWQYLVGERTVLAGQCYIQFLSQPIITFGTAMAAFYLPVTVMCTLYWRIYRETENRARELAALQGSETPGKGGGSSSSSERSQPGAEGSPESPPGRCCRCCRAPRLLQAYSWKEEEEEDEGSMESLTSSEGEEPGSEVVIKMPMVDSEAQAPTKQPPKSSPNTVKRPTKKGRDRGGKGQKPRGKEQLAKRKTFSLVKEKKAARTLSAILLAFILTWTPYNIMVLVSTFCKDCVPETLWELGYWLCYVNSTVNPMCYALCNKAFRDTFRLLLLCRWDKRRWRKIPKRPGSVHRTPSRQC
PLAP act – activators of human placental alkaline phosphatase; P05187; purified PLAP enzyme, luminescent substrate read-out; hits give high values; activation fold at 20 µM; hit rate 1.2% among 96,000; in the data active = activation fold above about 2
M1 agonist – activates the M1 muscarinic receptor; CHO-M1 cells, Fluo-4 calcium fluorescence, agonist mode; hits give high values; B-score at 10 µM; hit rate 3% among 64,000;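 active = fluorescence rise, raw or as B-score row- and column-corrected plate score, outside the 99.7% band of its plate's samples, either direction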
Numbers without * were called inactive; · = no result given.

SMILES	Cav3 T inh	M1 antagonist	PLAP act	M1 agonist
CC(C)C(C(=O)NCc1ccco1)N(C(=O)CNS(=O)(=O)c1ccc(Cl)cc1)C1CCCC1 (centres undefined)	-7.27*	-0.233	1.6	0.195
COC(=O)c1ccccc1NC(=O)c1cccc(COc2ccccc2Cl)c1	-4.19	·	0.8	·
O=C(CN(C(=O)Cn1nnc(-c2cccs2)n1)c1ccc2c(c1)OCCO2)NC1CCCCC1	-4.07*	0.609	1.7	-0.991
CCCCN(CC)CCNC(=O)C1c2cc(OC)c(OC)cc2C(=O)N2CCc3ccccc3C12 (centres undefined)	-1.13	0.608	2*	0.56
Cc1cc(N2CCCC2)nc(SCC(=O)c2ccccc2)n1	-0.134	·	·	·
O=C1CC(c2ccccc2)Cc2nc(N3CCc4ccccc4C3)ncc21 (centres undefined)	-6.21*	·	1.1	·
Cc1cc(C)c(-n2c(C)cc(/C=C3/NC(=O)NC3=O)c2C)c(C)c1	-6.08*	·	1.1	·
Cn1ccnc1SCC(=O)N(C1CCCCC1)C1CCCCC1	-0.725	-1.07	0.9	1.03
Cc1ccc2[nH]c3c(N4CCN(Cc5ccc6c(c5)OCO6)CC4)ncnc3c2c1	·	-1.64	1	1.84
COc1ccc(-c2noc(CSc3nnc(-c4ccccc4)n3C)n2)cc1	0.86	·	1.5	·
CC(C)C(=O)NCCc1nc2ccccc2n1C	-0.715	0.462	1.1	0.635
Cc1ccccc1C(=O)Oc1cccc(Nc2ncnc3ccccc23)c1	-4.84*	·	·	·
c1cc(N2CCCC2)ccc1C(c1nnnn1C1CCCCC1)N1CCOCC1 (centres undefined)	-0.863	-1.14	1.5	0.736
CC(O)CSc1nc2c(c(=O)n(C)c(=O)n2C)n1CCCc1ccccc1 (centres undefined)	-0.618	0.65	·	0.0509
COc1ccccc1C(c1nnnn1Cc1ccccc1)N1CCN(c2nc3ccccc3s2)CC1 (centres undefined)	-4.22*	0.389	1.5	-0.0345
COc1cccc2c1C(=O)c1ccc3ccccc3c1C2=O	·	·	1	·
COc1ccccc1-n1cnnc1SC1CCOC1=O (centres undefined)	·	2.84*	1	0.548
CC(=O)N1c2ccccc2C(C)(c2ccccc2)CC1(C)C (centres undefined)	-4.99*	·	1	·
O=C(CN1C(=O)C2CC=CCC2C1=O)NC1CCCc2ccccc21 (centres undefined)	0.684	·	1	·
O=C(CSC(=S)N1CCOCC1)Nc1nc(-c2ccccc2)c(-c2ccccc2)o1	-2.67	·	0.9	·
O=C(NCc1ccccc1)C(=O)NCC1OCCN1S(=O)(=O)c1cccs1 (centres undefined)	0.61	·	·	·
Cc1ccc(C)c(NC(=O)c2ccc[n+](Cc3ccc([N+](=O)[O-])cc3)c2)c1	0.0445	·	0.8	·
O=C1CC(N2CCCc3ccccc32)C(=O)N1c1ccccc1Cl (centres undefined)	-2.29	·	·	·
CC(C)(C)c1ccc(C(=O)NNc2cc(N3CCCCC3)nc(N3CCCCC3)n2)cc1	-8.32*	·	1.3	·
Cc1ccc(-c2nnn(CC(=O)N(CC(=O)NC3CCCCC3)c3cnc4ccccc4c3)n2)o1	-4.37*	0.587	·	0.149
SMILES	Cav3 T inh	M1 antagonist	PLAP act	M1 agonist
COc1ccc(OC)c(NC(=O)C(=O)/C=C(\O)c2cc(OC)ccc2OC)c1	-5.2*	·	1	·
CCNC(=O)n1nccc1C(C)Oc1cccc(C(F)(F)F)c1 (centres undefined)	-1.67	·	1	·
COc1ccc(CCNC(=O)CCSc2nc(-c3ccco3)cc(C(F)(F)F)n2)cc1	-1.14	0.313	1.1	-0.756
CCOc1ccc(C(=O)CCc2nc3ccccc3s2)cc1	-3.49	·	1.2	·
CC(C)(C)n1nnnc1C(c1cccs1)N1CCCc2ccccc21 (centres undefined)	-5.92*	-0.181	1	0.444
COc1ccc(-n2c(Cc3cccn3C)nnc2SCC(=O)Nc2ccc(C)cc2)cc1	-7.86*	1.39	1.4	0.34
Cc1ccc(OCC(=O)Nc2oc(-c3ccccc3)c(-c3ccccc3)c2C#N)cc1	-7.54*	·	·	·
CCN(CC)c1ccc(/C=C(/C#N)c2nc3ccccc3[nH]2)c(OC(C)C)c1	-3.47*	·	0.7	·
CCCCN(CC)S(=O)(=O)c1ccc(C(=O)Nc2nnc(-c3cccs3)o2)cc1	-4.81*	-0.749	1.5	-0.457
CC(=O)Nc1ccc(S(=O)(=O)N(Cc2ccccc2)C(C)C)cc1	-1.08	·	1	·
O=C(Nc1ccc2c(c1)OCO2)c1c(F)cccc1F	-3.3*	0.54	0.8	-0.00331
COC(=O)C(NC(C)=O)(Nc1nc2c(C)cc(C)cc2s1)C(F)(F)F (centres undefined)	-4.3*	·	1.1	·
Cc1nc(CS(=O)(=O)c2ccc(Cl)cc2)cc(Sc2ccc(Cl)cc2)n1	-5.32*	·	1.5	·
